We go through 23 compounds from paper PMC5540273 (PLoS ONE, 2017).
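Further: KINOMEscan kinase panel screen.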

For the test, the system named is ACVR2A. The conditions noted are these: concentration: 1 μM, replicates: in singlicate; n = 1.
On to `CN1C(=O)C(Nc2cc(Cl)c(O)c(Cl)c2)=C(c2ccc(Cl)cc2)C1=O` [SB-404321], for which the “%Inh” value came out at 0%.
Then `O=C(Nc1n[nH]c2cc(-c3ccccc3F)ccc12)C1CC1` [SB-733371], with 38%; and `COc1cc2nccc(Nc3cccc(Oc4ccccc4)c3)c2cc1OC.Cl` [GW284543], with 0%; and `COc1cc2ncn(-c3cc(OCc4ccncc4)c(C(N)=O)s3)c2cc1OC` [GSK336313], with 0%.
Then `Cc1ccc(Oc2ccc(Nc3ncnc4cc[nH]c34)cc2C)cn1`, with 0%; and `COc1ccc(-n2cnc3c(N)ncnc32)cc1` [SKF-97236], with 35%.
Then `O=C(NCCNc1ccnc(Nc2ccc(F)cc2)n1)Nc1ccc2c(c1)OCO2` [GSK1379882], with 0%.
As to `COc1ccc(-c2cc3c(C)nc(N)nc3n([C@H]3CC[C@H](O)CC3)c2=O)cn1`, the “%Inh” value is reported as 0%.
Then `O=C(Nc1ccc2c(c1)OCO2)NC1CCN(c2ccnc(NCc3ccc(F)cc3)n2)CC1` [GSK1379859], with 0%.
Then `O=c1cc(N2CCOCC2)nc2n(Cc3ccc(F)c(Cl)c3)ccn12` [GSK2297099], with 0%; and `CCC(=O)c1c(-c2ccccc2)c2cc(Cl)ccc2c(=O)n1Cc1ccc(C(=O)O)cc1`, with 0%.
Then `CCS(=O)c1ccc(-c2coc3ccc(-c4nnc(C)o4)cc23)cc1` (centres unmarked), with 0%; and `CC(C)(C)c1ccc(C(=O)Nc2cn3cc(-c4ccccc4)ccc3n2)cc1`, with 0%.
In the case of `Nc1nc(N)c2nc(-c3ccccc3)[nH]c2n1` [SKF-12778], the “%Inh” value is listed as 27%.
Then `Cc1nc(N(C)[C@H]2CN(C(=O)CC#N)CC[C@H]2C)c2cc[nH]c2n1`, with 15%; and `CCC(=O)c1c(-c2ccccc2)c2cc(Cl)ccc2c(=O)n1Cc1cc(S(C)(=O)=O)n(CCC(C)(C)O)n1`, with 0%; and `CCn1c(-c2nonc2N)nc2ccccc21` [SB-693162/GW549034], with 0%.
Then `CCn1c(-c2ccoc2)nc2cnccc21` [SB-733887], with 0%; and `Cc1cccc(-c2cc(-c3c[nH]nc3-c3ccccn3)ccn2)c1` [GW679395], with 0%.
`Nc1ncnc2c1ncn2-c1cccc(F)c1` [SKF-97560]: the “%Inh” value worked out at 0%.
Then `CN1C(=O)C(Nc2ccccc2)=C(c2ccccc2)C1=O` [SB-300079], with 0%; and `OCCCNc1nccc(-c2c(-c3cccc(C(F)(F)F)c3)nn3cc(C(F)(F)F)ccc23)n1` [GW630813], with 0%.
Consider `COc1ccc(-c2cc3c(C)nc(N)nc3n([C@H]3CC[C@H](OCCO)CC3)c2=O)cn1`, for which the “%Inh” value stood at 0%.
